Data on 14 molecules can be found in PubChem BioAssay (NCI).

Test systems include NCI-H23 lung; NCI-H322M lung; HOP-62 NSCLC; NCI-H460 lung; HOP-92 NSCLC; A549/ATCC NSCLC; 786-0 renal; COLO 205 colon.
Experiment in all cases: NCI-60 one-dose screen, 48 h (100 = growth as untreated, 0 = no growth, -100 = all killed)
Holding throughout (conditions): 10 µM unless noted

The panel holds about 83,000 compounds, 20% with a hit somewhere; the sample as a whole holds those more often.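 Negative percent growth values reflect cell death: -40 means 40% of the cells present at the start died, and -100 means all died.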 A number with no mark means an inactive call. Active and inactive are the calls of the source. How the source made its calls: active means growth percent below 10; inactive means the rest.

Regarding `Cc1ccccc1-n1nnc(C(=O)Nc2ccc(-c3ccccc3)cn2)c1C`, the growth in the test on NCI-H23 lung is 38.1% [50 µM]; in the test on NCI-H322M lung, 81.3% [50 µM]; in the test with HOP-62 NSCLC it was 93.7% [50 µM]; with NCI-H460 lung, 61.9% [50 µM]; in the test with HOP-92 NSCLC it was 74.3% [50 µM]; in the test on A549/ATCC NSCLC, 29.8% [50 µM]. Moreover, the growth is 62.1% [50 µM] with 786-0 renal and 40.2% [50 µM] in the test with COLO 205 colon.

`COc1cc2nc(SCc3cc(OC)c(OC)c(OC)c3)n(-c3ccccc3OC)c(=O)c2cc1OC`: the growth with NCI-H23 lung is 79.9%; in the test on NCI-H322M lung it was 85.1%; in the test on HOP-62 NSCLC, 93.2%; in the test with NCI-H460 lung, 83.4%; with HOP-92 NSCLC, 65.8%; with A549/ATCC NSCLC, 88%. Further, the growth in the test on 786-0 renal was 91.4%; in the test with COLO 205 colon, 118%.

With `c1ccc(-c2n(Cc3ccc4ccccc4n3)c3ccccc3[n+]2Cc2ccc3ccccc3n2)cc1`, the growth is -5.45% (active) in the test with NCI-H23 lung; 14.3% in the test with NCI-H322M lung; -1.08% (active) in the test on HOP-62 NSCLC; 1.2% (active) in the test on NCI-H460 lung; -18.8% (active) with HOP-92 NSCLC; 13.7% in the test on A549/ATCC NSCLC. Besides, the growth with 786-0 renal was 11.9%; in the test on COLO 205 colon, -69.2% (active).

`O=c1c2c(=NCCN3CCCC3)cc3c(=O)n(CCCN4CCOCC4)c(=O)c4ccc(c(O)n1CCCN1CCOCC1)c2c4-3`: the growth with NCI-H23 lung was -49% (active); in the test with NCI-H322M lung, -10.8% (active); in the test on HOP-62 NSCLC it was -17.3% (active); in the test with NCI-H460 lung it was -8.16% (active); in the test on HOP-92 NSCLC, -4.88% (active); in the test with A549/ATCC NSCLC, 6.22% (active). Further, the growth with 786-0 renal is 1.28% (active); in the test on COLO 205 colon it was -55.8% (active).

On to `COc1cc2cc(Oc3ccc(NC(=O)Nc4cccc(C(F)(F)F)c4)cc3)c(C)nc2cc1OCCN1CCCCC1`, for which the growth in the test with NCI-H23 lung was -75.4% (active); with NCI-H322M lung it was -14.5% (active); in the test with HOP-62 NSCLC it was -68.8% (active); with NCI-H460 lung, -84.2% (active); in the test with HOP-92 NSCLC it was 23.4%; in the test with A549/ATCC NSCLC, -56.2% (active). Besides, the growth in the test on 786-0 renal is -83.7% (active); in the test with COLO 205 colon, -74.9% (active).

Turning to `c1ccc(-c2n(Cc3ccc4ccccc4c3)c3ccccc3[n+]2Cc2ccc3ccccc3c2)cc1`, the growth was -20.9% (active) in the test with NCI-H23 lung; 3.63% (active) with NCI-H322M lung; 4.19% (active) in the test with HOP-62 NSCLC; -82.1% (active) in the test with NCI-H460 lung; -40.4% (active) with HOP-92 NSCLC; 5.14% (active) with A549/ATCC NSCLC. The growth in the test with 786-0 renal is -94.8% (active); with COLO 205 colon, -70.7% (active).

As to `CC(C)(C)[Si](C)(C)OC1[C@@H](COC(=O)NC(=O)CCl)O[C@@H](n2cnc3c(N)ncnc32)[C@H]1O[Si](C)(C)C(C)(C)C` (some centres not stated), the growth is -45% (active) in the test on NCI-H23 lung; 113% in the test with NCI-H322M lung; 81.9% in the test on HOP-62 NSCLC; 64.6% in the test with NCI-H460 lung; 12.7% in the test with HOP-92 NSCLC; 62.6% with A549/ATCC NSCLC. Moreover, the growth with 786-0 renal was 4.11% (active); in the test with COLO 205 colon, 27.5%.

For the molecule `O=c1nc(NO)[nH]c(=O)n1Cc1ccccc1`, the growth is 105% in the test with NCI-H23 lung; 120% in the test on NCI-H322M lung; 110% in the test with HOP-62 NSCLC; 109% in the test with NCI-H460 lung; -3.57% (active) in the test with HOP-92 NSCLC; 111% with A549/ATCC NSCLC. The results for the growth in the test with 786-0 renal and in the test on COLO 205 colon were 101% and 128%, respectively.

Turning to `CC(C)(C)[Si](C)(C)OC1[C@@H](O[Si](C)(C)C(C)(C)C)[C@@H](CNC(=O)NC(=O)C(F)(F)F)O[C@H]1n1cnc2c(NC(=O)Nc3ccccc3)ncnc21` (some centres not stated), the growth in the test on NCI-H23 lung was 86.4%; in the test on NCI-H322M lung it was 97.6%; in the test on HOP-62 NSCLC, 93%; in the test on NCI-H460 lung it was 36.1%; in the test with HOP-92 NSCLC, -11.4% (active); in the test on A549/ATCC NSCLC, 51.4%. Further, the growth in the test on 786-0 renal was 83.1%; in the test on COLO 205 colon, 91.9%.

Take `COc1ccc(S(=O)(=O)ON=C2C=C(C)C(=O)C(C)=C2)cc1`: the growth in the test on NCI-H23 lung was 98.2%; in the test on NCI-H322M lung it was 103%; in the test on HOP-62 NSCLC, 106%; in the test on NCI-H460 lung, 106%; in the test with HOP-92 NSCLC it was 59.4%; with A549/ATCC NSCLC it was 105%. Also, the values for the growth with 786-0 renal and in the test on COLO 205 colon were 93.1% and 89.2%, respectively.

With `Oc1ccccc1/C=N/Nc1nc2ccccc2s1`, the growth with NCI-H23 lung was 59.4%; in the test on NCI-H322M lung, 63.1%; in the test on HOP-62 NSCLC it was 49.2%; in the test on NCI-H460 lung it was 15.7%; in the test on HOP-92 NSCLC, 44.5%; with A549/ATCC NSCLC, 45%. For the same molecule, the figures for the growth with 786-0 renal and in the test on COLO 205 colon were 73.4% and 38%, respectively.

Turning to `CCC(=O)Nc1nnc(Cc2ccc(OC)c(OC)c2)s1`, the growth with NCI-H23 lung is 60.4%; with NCI-H322M lung, 24.9%; with HOP-62 NSCLC, -67.2% (active); in the test with NCI-H460 lung, -43.7% (active); in the test with HOP-92 NSCLC it was 32.6%; in the test on A549/ATCC NSCLC it was -55% (active). Besides, the growth with 786-0 renal was 9.21% (active); in the test with COLO 205 colon it was 28.2%.

Consider `Cc1cc(=O)oc2c1ccc1oc(C(=O)c3ccccc3)c(C)c12`, for which the growth was 82.1% with NCI-H23 lung; 112% in the test on NCI-H322M lung; 115% in the test on HOP-62 NSCLC; 85% with NCI-H460 lung; 105% in the test on HOP-92 NSCLC; 93.8% with A549/ATCC NSCLC. The figures for the growth in the test on 786-0 renal and in the test on COLO 205 colon were 99.5% and 93.5%, respectively.

As to `Nc1nc(-c2ccnc(Cl)c2)nn1-c1nc2ccccc2s1`, the growth in the test on NCI-H23 lung was 101%; in the test on NCI-H322M lung, 100%; in the test on HOP-62 NSCLC, 99.5%; with NCI-H460 lung, 107%; in the test with HOP-92 NSCLC, 103%; in the test on A549/ATCC NSCLC it was 103%. In addition, the growth with 786-0 renal is 109%; in the test on COLO 205 colon, 116%.
